The text below walks through data of PubChem BioAssay AID1850 (Southern Research Specialized Biocontainment Screening …, 2009).

Hit rate of the full screen: of about 310,000 compounds, about 1,000 (0.32%) were called active. No rule for the calls is given here. Not all results are given here. Entries with a potency or affinity are not part of this list.

The nature of this assay: Inhibition of PhoP regulon, Salmonella typhi GFP reporter cells, confirmation, 4 h (AID 1850).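 Also: 0% = induced wells with vehicle and 100% = uninduced wells.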 The note with it: Salmonella Typhi PhoP-promoter GFP reporter, fluorescence, at 50 µM, stronger effect = higher value.
For the compound `O=c1c(/C=N\NS(=O)(=O)c2ccccc2)coc2ccc(Cl)cc12`, the inhibition was -7.39% (inactive).

Take `C/C(=C\c1ccccc1)CN1CCN(C(C)C)C(CCO)C1` (configuration not stated): the inhibition was -0.3% (inactive).

Consider `CC1=CC(c2ccccc2)n2ncnc2N1` (configuration not stated), for which the inhibition is 3.87% (inactive).

Consider `COC/C=C/C1=CC2=CC(=O)C(C)(OC(=O)c3cnc4ccccc4n3)C(=O)C2=CN1CCc1ccccn1` (configuration not stated), for which the inhibition was 0.66% (inactive).

For the compound `CC(C)c1ccccc1OCC(O)CN(CC(O)COc1cccc2ccccc12)C(C)C` (configuration not stated), the inhibition was -6.27% (inactive).

For the compound `CCN(CCNCC(O)COCc1ccc(Cl)cc1)c1cccc(C)c1` (configuration not stated), the inhibition is -1.24% (inactive).

Take `Cc1c(Cl)cccc1NC(CC(=O)c1ccccc1)C(=O)OCC(=O)c1cccs1` (configuration not stated): the inhibition was -2.54% (inactive).

As for `CC(=O)Nc1ccc(S(=O)(=O)NNC(=O)COc2cccc(C)c2)cc1`, the inhibition was 9.44% (inactive).

On to `Cc1ccc(S(=O)(=O)NNC(=O)Nc2cccc(F)c2)c(C)c1`, for which the inhibition was -7.92% (inactive).

`Cc1ccc(S(=O)(=O)NNC2=NS(=O)(=O)c3ccccc32)c(C)c1`: the inhibition was 0.74% (inactive).

`Cc1ccc(S(=O)(=O)NNc2ccccc2)cc1`: the inhibition was 32.1% (inactive).

In the case of `Cc1cccc(NC(=O)Nc2ccc(S(N)(=O)=O)cc2)c1`, the inhibition was -0.31% (inactive).

In the case of `Cc1ccc(S(=O)(=O)NNC(=O)C(=O)NNS(=O)(=O)c2ccc(C)cc2)cc1`, the inhibition is -7.52% (inactive).

For the compound `CCOC(=O)N1CCN(Cc2nc3cc(NC(=O)c4cccs4)ccc3n2C)CC1`, the inhibition was -16.8% (inactive).

For `COc1cc(CNn2cn[nH]c2=S)ccc1OCC(=O)NC(C)(C)C`, the inhibition is -5.11% (inactive).

Take `CC(=O)N1CN2CN(C(C)=O)CC(C(=O)c3ccc([N+](=O)[O-])cc3)(C2)C1`: the inhibition is 5.88% (inactive).

Take `CCOC(=O)c1ccccc1NC(=O)CSc1nc2ccccc2n1CC(=O)N1CCCC1`: the inhibition is -7.2% (inactive).

For the compound `CN(C)c1ccc(/C=C/c2nc3ccccc3s2)cc1`, the inhibition is -9.15% (inactive).

For the compound `Cc1nc2ccc(C(=O)Nc3ccc(N(C)C)cc3)cc2s1`, the inhibition is -5.67% (inactive).

For `CC(C)CNC(=O)C(=O)NCCCN1CCOCC1`, the inhibition was 3.18% (inactive).

In the case of `CCOc1ccc(N2C(=O)CC(NCCc3c[nH]c4ccccc34)C2=O)cc1` (configuration not stated), the inhibition is 6.97% (inactive).

`CCOc1ccc(NC(=O)CSc2nc3ccccc3nc2N2CC(C)OC(C)C2)cc1` (configuration not stated): the inhibition is -3.96% (inactive).

Turning to `COc1ccc(CNC(=O)C2CCN(S(=O)(=O)c3ccc4c(c3)CC(C)N4C(C)=O)CC2)cc1` (configuration not stated), the inhibition is 1.71% (inactive).

Take `COc1cccc2sc(N(CCCN(C)C)C(=O)COc3ccc(Cl)cc3)nc12`: the inhibition was -1.1% (inactive).

In the case of `Cc1ccc2nc(N(CCCN(C)C)C(=O)CCc3ccccc3)sc2c1`, the inhibition is -4.72% (inactive).

`CN(C)CCCN(C(=O)CCc1ccccc1)c1nc2ccc(F)cc2s1`: the inhibition was 1.04% (inactive).

With `CN(C)CCCN(C(=O)COc1ccc(Cl)cc1)c1nc2c(F)cccc2s1`, the inhibition is 8.92% (inactive).

For the compound `CN(C)CCCN(C(=O)CCc1ccccc1)c1nc2ccc(Cl)cc2s1`, the inhibition is 0.73% (inactive).

For `Cc1ccc2nc(N(CCCN(C)C)C(=O)COc3ccc(Cl)cc3)sc2c1`, the inhibition is 6.88% (inactive).

Regarding `CN(C)CCCN(C(=O)COc1ccccc1)c1nc2ccc(F)cc2s1`, the inhibition was -2.75% (inactive).

Consider `CN(C)CCCN(C(=O)COc1ccc(Cl)cc1)c1nc2ccc(F)cc2s1`, for which the inhibition is 14% (inactive).

With `CCOc1ccc(Oc2cc(N)cc([N+](=O)[O-])c2)cc1`, the inhibition was -14.2% (inactive).

On to `O=C(c1ccc(F)cc1F)N1CCN(c2n[nH]c(=O)[nH]c2=O)CC1`, for which the inhibition was -2.71% (inactive).

As for `COC(=O)c1nnn(CC(=O)NC(=O)Nc2c(C)cccc2C)c1C(=O)OC`, the inhibition is -3.97% (inactive).

Regarding `CCN(CC(=O)NCCc1ccc(Cl)cc1)Cc1nc2ccccc2c(=O)[nH]1`, the inhibition is -9.11% (inactive).

As for `Cc1ccc(NC(=O)CN2C(=O)S/C(=C\c3ccc(OCC(=O)O)c(Br)c3)C2=O)cc1`, the inhibition is -6.05% (inactive).

In the case of `CC1(C)OC(=O)C(=CNc2ncccn2)C(=O)O1`, the inhibition is -4.83% (inactive).

On to `CCSc1nnc(NC(=O)CSc2ncccn2)s1`, for which the inhibition was -1.89% (inactive).

On to `Cc1ccc(N2CC(NC(=O)C3CC3)CC2=O)cc1` (configuration not stated), for which the inhibition is 9.02% (inactive).

As to `Cn1c(N)c(C(=O)COC(=O)CN2C(=O)c3ccccc3C2=O)c(=O)n(C)c1=O`, the inhibition was -5.68% (inactive).

For `CCN1CCN(CCCNC(=O)CCCn2nc(C)c3sc4ccccc4c3c2=O)CC1`, the inhibition is 0.59% (inactive).

On to `COCCCNCCCOc1ccc(Cl)cc1Br`, for which the inhibition was 4.69% (inactive).

In the case of `CCN(CC)CCOCCOc1ccc(Cl)c2ccccc12`, the inhibition was 1.79% (inactive).

In the case of `Cc1cc(Br)ccc1OCCNCc1ccccc1`, the inhibition is 11.4% (inactive).

On to `Brc1ccccc1OCCNCc1ccccc1`, for which the inhibition is 11.4% (inactive).

Regarding `COCCNCCCOc1ccc(Br)cc1Cl`, the inhibition is 5.48% (inactive).

For `Clc1ccc(Cl)c(OCCCCNCc2ccccc2)c1`, the inhibition was 13.1% (inactive).

Consider `CCOc1ccccc1OCCCNCc1ccccc1`, for which the inhibition was -6.34% (inactive).

Regarding `Cc1ccc(OCCOCCN(C)C)c(Cl)c1`, the inhibition is 2.62% (inactive).

`O=C(O)C1C2C=CC(C2)C1C(=O)NCCCN1CCCC1=O` (configuration not stated): the inhibition is -1.57% (inactive).

With `Cn1c(Cn2c(=O)sc3ccccc32)nnc1SCC(=O)N1CCCC1`, the inhibition is 0.97% (inactive).

With `NS(=O)(=O)c1ccc(NCCCn2ccnc2)c([N+](=O)[O-])c1`, the inhibition is 9.73% (inactive).

For `Cc1ccc(NC(=O)CCC(=O)NNC(=S)Nc2ccc(F)cc2F)cc1C`, the inhibition is -6.55% (inactive).

For the compound `COc1cccc(NC(=O)CSC(N)=O)c1`, the inhibition is -6.88% (inactive).

On to `NCCc1nnc(SCC(=O)Nc2cccc(Cl)c2)o1`, for which the inhibition was 5.27% (inactive).

For the compound `O=C(CSC1=NC(=O)C(c2ccccc2)C(=O)N1)Nc1ccccc1Cl` (configuration not stated), the inhibition was 7.4% (inactive).

Take `Cc1ccc(Cl)cc1NC(=O)CSC(N)=O`: the inhibition was -1.36% (inactive).

For `NNC(=O)C(=O)Nc1ccc(Cl)c(Cl)c1`, the inhibition was -4.15% (inactive).

Turning to `O=C(CCC(=O)N1CCCC1)Nc1ccc(Cl)c(Cl)c1`, the inhibition is -7.42% (inactive).

Consider `Cc1ccc(NC(=O)CSCC#N)cc1Cl`, for which the inhibition was -2.58% (inactive).

`CC(=O)NC1C(=O)N=C(SCC(=O)Nc2cccc(Cl)c2)NC1=O` (configuration not stated): the inhibition was 11.8% (inactive).

For `O=C(CSc1ccccn1)N1CCCC(Nc2ccc(F)c(F)c2)C1` (configuration not stated), the inhibition is -15.8% (inactive).

For orientation: inhibition means the relative decrease from the control value, in per cent.
